From PubChem BioAssay
aSyn 5UTR act = Activators via SNCA 5'UTR binding, MLPCN. alpha-synuclein 5'UTR reporter, activators screen. activity score, % (tested at 7.5 µM), hits read low. 300,000 tested, 7.1% active. AID 1814, 2009; in the data active means activity score below about -60%
Numbers without * were called inactive. Only a selection was taken, and hits are over-represented in it overall.

SMILES | aSyn 5UTR act
O=[N+]([O-])c1ccc2nc(-c3ccccc3)oc2c1 | -224*
O=C(Nc1cccs1)Nc1ccc(F)cc1F | -119*
Cc1nc2cc(C(=O)O)ccc2s1 | -177*
CC(C)c1ccc2c(c1)C1Cc3ccccc3C1N2 (stereo not drawn) | -196*
c1ccc(COc2ccc(OCCCn3cncn3)cc2)cc1 | -102*
Cc1nn(-c2ccccc2)c(Cl)c1/C=N/NC(=O)c1ccco1 | -106*
O=C(/C=C/c1cccs1)Nc1cccnc1 | -175*
COc1ccc(-c2cc(C(=O)Nc3ccc(C(N)=O)cc3)c3ccccc3n2)cc1OC | -99*
CCc1ccc(NC(=O)c2ccc3nc(N)sc3c2)cc1 | -131*
Nc1nonc1-c1noc(CCCN2C(=O)c3ccccc3C2=O)n1 | -108*
COc1ccc(-c2csc(/C(C#N)=C/Nc3cc4oc5ccccc5c4cc3OC)n2)cc1 | 43
Cc1sc(NC(=O)c2cccs2)nc1-c1ccccc1 | -199*
CC(=O)Cn1ncc(Br)c(Br)c1=O | -87*
CCOC(=O)c1sc(NC(=O)Nc2ccc(Cl)cc2)nc1C | -175*
COc1ccc(N/N=C(C)/C(=N/O)C(=O)Nc2ccccc2)cc1 | -87*
c1ccc(C(Cc2nc(-c3ccccn3)no2)c2ccccc2)cc1 | -132*
S=C1NC(c2ccccc2)=NCN1c1ccc(Cl)cc1 | -84*
Cc1cc(Cl)ccc1OCC(=O)N1CCCCC1 | -108*
O=C(N/N=C/C=C/c1ccccc1)c1n[nH]c2c1CCC2 | 70
O=c1n(Cc2ccccc2Cl)nc2n1-c1ccccc1SC2 | -87*
CC1CC1C(=O)OCC(=O)NC(=O)NC12CC3CC(CC(C3)C1)C2 (stereo not drawn) | -118*
COc1ccc(N/C=C\C(=O)c2ccc(Br)cc2)cc1OC | -108*
C=CCSc1nnc2c(n1)[nH]c1c(C)cccc12 | -158*
CCCN1CCc2c(sc(NC(=S)NC(=O)c3ccccc3)c2C#N)C1 | -140*
Cc1cccc(Nc2nc(-c3ccc(F)cc3)cs2)n1 | -137*
SMILES | aSyn 5UTR act
O=C(O)CCC(=O)Nc1cccc2cccnc12 | -114*
Cc1cc(-c2nc(-c3ccncc3)no2)ccc1[N+](=O)[O-] | -166*
CCCC(=O)Nc1ccc(NC(=O)c2cc3ccccc3o2)c(OC)c1 | -222*
COc1ccc(-c2nc3n(c2C)CCC3)cc1 | -63*
CC(=O)c1cccc(N/C=C\C(=O)c2ccc(C)cc2)c1 | -159*
O=C(N/N=C/c1c[nH]c2ccccc12)c1cccs1 | -127*
COc1ccc(CNc2ccc3c(c2)CCC3)cc1Br | -105*
CCCc1ccc(-c2cc(C(=O)NN3CCOCC3)c3ccccc3n2)cc1 | -93*
Cc1ccc(-c2n[nH]c(Cc3ccccc3)n2)cc1 | -126*
Oc1c(CN2CCc3ccccc3C2)cc(Cl)c2cccnc12 | 91
O=C(/C=C/c1ccccc1Cl)c1ccc(O)cc1 | -360*
O=C(Nc1ccc2c(c1)CCC2)c1c(F)cccc1Cl | -159*
COc1ccc(CCNC(=O)c2cccn2C)cc1 | -89*
Nc1cc(C(F)(F)F)ccc1OCC1CCCO1 (stereo not drawn) | -91*
CC1CCN(C(=O)c2ccc(-c3ccccc3Cl)o2)CC1 | -104*
CCn1cc(Br)c(C(=O)Nc2cccc(Cl)c2)n1 | -93*
CCN1CCc2nc(NC(=O)c3ccc4c(c3)OCCO4)sc2C1 | -83*
C/C(NC(=O)c1cccc(F)c1)=C1/C(=O)C[C@@H]2[C@H]1C2(C)C | -183*
CC(C)CC1c2[nH]c3ccccc3c2CCN1C(=O)c1cnccn1 (stereo not drawn) | -95*
COc1ccc(NC(=O)CSc2ccc(C)cc2)cc1 | -149*
C=CCS/C(=N\n1cnc2ccccc2c1=O)N1CCCCC1 | -86*
Cc1ccc(C(=O)Nc2cc3c(oc2=O)CCCC3=O)cc1 | -65*
Cn1cc(C(=O)N/N=C/c2ccc3c(c2)OCO3)c2ccccc21 | -276*
Cc1c([N+](=O)[O-])c(C(=O)Nc2ccc3c(c2)OCCO3)nn1C | -140*
COc1cc(/C=C2\OC(=O)c3c(OC)cccc32)ccc1O | -172*
SMILES | aSyn 5UTR act
COc1ccccc1/C=C/C=N/NC(=O)c1ccccn1 | -74*
Cc1cc(C)n2ncc(/C(N)=N/OC(=O)c3ccccc3F)c2n1 | -100*
NC(=O)Cn1c(=O)n(Cc2ccco2)c(=O)c2c3c(sc21)CCCCC3 | -80*
CCCc1cc(C(=O)Nc2cc(Br)ccc2O)no1 | -145*
CCc1ccc2nc(NC(=O)c3ccc4c(=O)[nH]c(CN5CCOCC5)nc4c3)sc2c1 | -107*
N#C/C(=C\c1ccc([N+](=O)[O-])cc1)c1ccccn1 | -121*
Cc1ccccc1OCC(=O)NC1=NCCS1 | -77*
COc1ccc(C2=NN(S(C)(=O)=O)C(c3cccs3)C2)cc1OC (stereo not drawn) | -115*
